Test results taken from PubChem BioAssay (EPA / NIEHS).
The source made the active and inactive calls. How the source made its calls: active means hit-call score of the fitted dose curve at least 0.9, where 1 is the maximum; inactive means score below 0.9.

experiment: CCTE_Harrill_HTTr_Viability_MCF7: CCTE's 6-hour Cell Viability Assessment for the High-Throughput Transcriptomics (HTTr) Platform, in MCF-7 cells cultured in DMEM + 10% fetal bovine serum, Harrill Lab (AID 2284010)
How it was run: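 Cells were dosed with chemicals in an eight-point dilution series, imaged 6 hours later for propidium iodide uptake, and the endpoint was analyzed by bidirectional fitting against DMSO as negative control.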

Row | Structure (SMILES) | outcome
1 | CCCCCCCCOC(=O)c1ccccc1C(=O)O | inactive
2 | Cc1ncc(C[n+]2csc(CCO)c2C)c(N)n1 | inactive
3 | C=O.C=O.C=O.C=O.C=O.[Fe] | inactive
4 | Cc1cc(N=Nc2c(O)ccc3ccccc23)c(S(=O)(=O)O)cc1Cl | inactive
5 | CCC(=O)O[C@H]1[C@H](O[C@@H]2[C@@H](C)[C@H](O[C@H]3C[C@@](C)(OC)[C@@H](O)[C@H](C)O3)[C@@H](C)C(=O)O[C@H](CC)[C@@](C)(O)[C@H](O)[C@@H](C)C(=O)[C@H](C)C[C@@]2(C)O)O[C@H](C)C[C@@H]1N(C)C | inactive
6 | CC(=O)C(=NNc1ccc(-c2ccc(NN=C(C(C)=O)C(=O)Nc3ccc(C)cc3C)c(Cl)c2)cc1Cl)C(=O)Nc1ccc(C)cc1C | inactive
7 | CCOC(=O)c1ccccc1C(=O)O | inactive
8 | CCOC(=O)C(C)CC (centres undefined) | inactive
9 | O=c1cc(-c2ccccc2)oc2c1ccc1ccccc12 | inactive
10 | COc1c2occc2c(OC)c2c(=O)cc(C)oc12 | inactive
11 | Nc1c(S(=O)(=O)O)cc(Nc2ccccc2)c2c1C(=O)c1ccccc1C2=O | inactive
12 | C=C1CCC2CC1C2(C)C (centres undefined) | inactive
13 | CCCCN1C(=O)c2ccccc2C1=O | inactive
14 | CCOc1ccc2ccccc2c1 | inactive
15 | CC1=CC(=O)C(C(C)C)CC1 (centres undefined) | inactive
16 | CCCCc1nc(Cl)c(CO)n1Cc1ccc(-c2ccccc2-c2nnn[nH]2)cc1 | inactive
17 | Nc1nc2nc[nH]c2c(=O)[nH]1 | inactive
18 | CCCCOC(=O)/C=C/C(=O)OCCCC | inactive
19 | CN1[C@@H]2CC[C@H]1CC(OC(=O)C(CO)c1ccccc1)C2 (some centres undefined) | inactive
